Reference: PubChem BioAssay AID651822 (The Scripps Research Institute Molecular Screening Center, 2012)
Among all 2,300 compounds or so, about 970 (42%) were called active. So high a share suggests a set chosen from earlier hits. A selection follows. Values without a mark were called inactive. Rule as the data show it: active = inhibition above about 4.5%; inactive = the rest.

The compounds below were run on Methionine sulfoxide reductase A (Bos taurus) (assay: bovine MsrA inhibitors, retest, confirmation, biochemical, absorbance, HTS (AID 651822;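 also: coupled to thioredoxin reductase with NADPH and selenocystamine and DMSO as substrate; 0% = vehicle only and 100% = full effect of reference inhibitor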)). Conditions: purified bovine MsrA, absorbance read-out; at 15.5 µM; stronger effect = higher value.
For CCCCC(=O)N/N=C/c1c(O)n(CC)c(=S)n(CC)c1=O, the inhibition was 6.08% (active).
With COc1ccc(C(=O)C2CCCN(Cc3ccc(C)s3)C2)cc1OC (stereo not drawn) the inhibition was -0.82%.
Work on CCOc1ccc(-c2cc(C)[n+](CCN(CC)CC)c(-c3ccc(OCC)cc3)c2)cc1 yielded an inhibition of 3.69%.
